Rows were chosen to be rich in hits. Some 12% of all compounds tested hit in one or more screens of this group.
PI5P4Ka inh – blocks human PI5P4K alpha kinase activity. 330,000 tested, 1.2% active. P48426. max response, %. PI5P4Kalpha enzyme, ADP-Glo luminescence, 60 min; stronger effect = lower value; active = max response of -50% or lower; inconclusive = between -30% and -50%; inactive = -30% or higher; note: value at the top dose of about 77 µM; % is set by controls: 0 for no effect and ±100 for the full control effect
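Human PI5P4Kalpha with substrate in 0.038 M HEPES pH 7.4, 0.28 mM EGTA, 0.1% CHAPS, 5% DMSO; reaction started with 5 microM ATP (final), 60 min at room temperature. ADP formed read by ADP-Glo luminescence.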
JMJD2A Tudor – JMJD2A Tudor domain (human) inhibition. Potency, µM (doses to about 114 µM), for inactives: at the top dose activity change, negative = inhibition, most hits filed as inhibitors. AlphaScreen JMJD2A-Tudor / H3K4me3 peptide binding. 390,000 tested, 4.4% active; note: potency is the fitted concentration of half-maximal effect; % is set by controls: 0 for no effect and ±100 for the full control effect; nearly all actives have a fitted effect of over 50% in size
Target sequence (O75164 whole entry, looked up, the tested form may be a part): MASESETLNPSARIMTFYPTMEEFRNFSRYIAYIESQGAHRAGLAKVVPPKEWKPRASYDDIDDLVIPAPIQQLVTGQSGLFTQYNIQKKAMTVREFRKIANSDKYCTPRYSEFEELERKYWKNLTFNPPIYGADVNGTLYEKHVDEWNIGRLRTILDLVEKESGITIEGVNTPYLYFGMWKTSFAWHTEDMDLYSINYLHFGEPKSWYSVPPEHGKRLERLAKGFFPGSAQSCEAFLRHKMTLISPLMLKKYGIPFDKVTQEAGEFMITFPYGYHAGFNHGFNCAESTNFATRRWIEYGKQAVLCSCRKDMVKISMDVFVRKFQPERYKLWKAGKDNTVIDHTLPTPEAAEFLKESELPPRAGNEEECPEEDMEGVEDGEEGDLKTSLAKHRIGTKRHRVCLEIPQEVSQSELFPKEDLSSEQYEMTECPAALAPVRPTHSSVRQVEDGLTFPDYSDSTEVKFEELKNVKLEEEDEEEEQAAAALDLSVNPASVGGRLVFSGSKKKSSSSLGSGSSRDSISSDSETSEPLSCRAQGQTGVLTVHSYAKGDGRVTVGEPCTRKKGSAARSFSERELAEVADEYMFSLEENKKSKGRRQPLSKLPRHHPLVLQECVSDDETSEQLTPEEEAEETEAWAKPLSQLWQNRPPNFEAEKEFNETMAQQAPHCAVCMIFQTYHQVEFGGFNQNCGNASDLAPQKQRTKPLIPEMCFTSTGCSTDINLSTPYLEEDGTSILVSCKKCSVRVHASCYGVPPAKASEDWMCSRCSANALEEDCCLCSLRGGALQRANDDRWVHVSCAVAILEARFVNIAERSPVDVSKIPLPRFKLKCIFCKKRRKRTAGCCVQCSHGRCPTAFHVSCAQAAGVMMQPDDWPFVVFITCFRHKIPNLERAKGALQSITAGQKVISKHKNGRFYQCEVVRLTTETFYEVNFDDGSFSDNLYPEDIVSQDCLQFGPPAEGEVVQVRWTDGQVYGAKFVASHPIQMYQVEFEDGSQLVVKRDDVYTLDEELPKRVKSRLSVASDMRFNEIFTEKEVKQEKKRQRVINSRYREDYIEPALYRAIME
BAZ2B block – blocks human BAZ2B | Q9UIF8 | AlphaScreen BAZ2B-H3K14Ac peptide displacement | Potency, µM (highest dose often 114 µM), inactives show at the top dose activity change, negative = inhibition, hits mostly inhibitors | 360,000 tested, 4.4% active; note: potency is the fitted concentration of half-maximal effect; % is set by controls: 0 for no effect and ±100 for the full control effect; nearly all actives have a fitted effect of over 60% in size
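Complex of BAZ2B and biotin-H3K14Ac (50 nM apiece) forms over 30 min at RT, then faces library compounds up to 110 uM for another 30 min; AlphaScreen beads added, 20 min dark incubation, luminescence read.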
HP1b binding inh – HP1-beta chromodomain-methylated histone interaction inhibition | P83916 | 390,000 tested, 0.56% active | Potency, µM (series often up to 114 µM), without a hit: at the top dose activity change, negative = inhibition, hits mostly inhibitors | AlphaScreen HP1-beta / biotin-H3K9me3 peptide binding; note: potency is the fitted concentration of half-maximal effect; nearly all actives have a fitted effect of over 70% in size
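HP1-beta protein (50 nM final) preincubated 30 min at room temperature with biotinylated H3(1-18)K9me3 peptide (50 nM) in PBS pH 7.4, 0.01% Tween-20, then compound added for 30 min. AlphaScreen streptavidin donor/nickel chelate acceptor beads (10 ug/mL final), 30 min dark, luminescence read.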
PLK1 PBD block – blocks phosphopeptide binding to human PLK1 polo-box domain | AID 720504 | Potency, µM, for the others: max response, negative = inhibition, most hits filed as inhibitors | 360,000 tested, 2.8% active | Plk1 PBD binding of FITC phosphopeptide, fluorescence polarization | P53350; note: potency is the fitted concentration of half-maximal effect; series mostly up to about 57 µM; % is set by controls: 0 for no effect and ±100 for the full control effect; nearly all actives have a fitted effect of over 65% in size
G9a inh – G9a (human) methyltransferase inhibition | Potency, µM (titrated, usually from 102 µM), inactives show at the top dose activity, negative = inhibition, actives largely listed as inhibitors | Q96KQ7 | AID 504332 | G9a H3K9 monomethylation, AlphaScreen, 2 h | 350,000 tested, 8.8% active; note: potency is the fitted concentration of half-maximal effect; % is set by controls: 0 for no effect and ±100 for the full control effect; nearly all actives have a fitted effect of over 75% in size
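Readings reflect AlphaScreen signal from monomethyl-H3K9 antibody detection. HMT at 20 nM; substrate b-H3K9 500 nM; cofactor SAM 20 uM; 2 h RT reaction; compounds tested as titrations in qHTS with 15 min preincubation.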
ADP-Glo interf – interferes with ADP-Glo detection without enzyme present; shares compounds with PI5P4Ka inh; ADP-Glo detection counter-screen, luciferase luminescence, no enzyme; Potency, µM (titrated, usually from 76.9 µM), for inactives: at the highest dose activity change, negative = inhibition, hits mostly inhibitors; 1,100 tested, under 10 active; AID 743285
Numbers without * were called inactive; u = inconclusive; x = not tested or not shown; [ ] = another dose, or the depositor's remark. Unless noted, calls come from the whole dose curve; as a rule, active = well fitted curve in the direction sought with a large enough effect; inconclusive = small, poorly fitted or top-dose-only effect, or another doubt; inactive = no such curve, though single readings can be large; an effect the other way counts as inactive or inconclusive.

SMILES	PI5P4Ka inh	JMJD2A Tudor	BAZ2B block	HP1b binding inh	PLK1 PBD block	G9a inh	ADP-Glo interf
COc1ccccc1C(=O)NCC(=O)N(C)Cc1nc2ccccc2c(=O)[nH]1	-2	x	x	x	-2%	x	x
COc1ccc2c(c1)C(=O)O[C@@H](c1ccccc1)C[C@@H](O)C(=O)CC2	4	x	x	x	-6%	x	x
CC(C)(C)c1ccc(C(=O)NC(=S)Nc2nc3c(s2)CCCC3)cc1	6	u	-31%	9%	-17%	-1%[59 µM]	x
O=C(O)C1Nc2c(Cl)cc(Cl)c(Cl)c2C2C=CCC12 (stereo not drawn)	-76*	56µM*	x	u	24µM*	x	0%
O=C(NCCN1CCN(c2ccccc2)CC1)C1CCCN(S(=O)(=O)c2cnc[nH]2)C1 (stereo not drawn)	-61*	-28%	1%	22%	-7%	u	4%
Cc1ccc(NC(=O)c2cccc(C(=O)Nc3ccc(C)cc3C(=O)O)c2)c(C(=O)O)c1	-83*	-5%	5%	45%	21µM*	1%[2.33 µM]	3%
Cc1ccc(-c2csc(Nc3ccc(S(N)(=O)=O)cc3)n2)o1	-65*	56µM*	45µM*	u	u	4.5µM*	1%
O=C(NC1CCC(O)CC1)c1cc(-c2ccco2)nc2ccccc12 (stereo not drawn)	-67*	u	22µM*	-15%	u	40µM*	-6%
O=C(CSc1nc2[nH]c(=O)cc(O)c2s1)Nc1ccc(Cl)c(C(F)(F)F)c1	-54*	-29%	-4%	19%	-16%	-1%[12.7 µM]	2%
NS(=O)(=O)c1cccc(C(=O)NC2CCSc3ccccc32)c1 (stereo not drawn)	-3	-6%	-1%	24%	-1%	u	x
CCC(=O)N1CCc2cc(Br)cc(S(=O)(=O)CCC(=O)NCc3cccc(OC)c3)c21	x	-21%	-10%	2%	x	0%[59 µM]	x
CCOc1cccc2cc(-c3nc(-c4ccc(Cl)cc4)c(C)s3)c(=O)oc12	x	-12%	1%	26%	x	1%[59 µM]	x
CCCCn1c(=O)[nH]c(=O)c2c1nc(-c1ccc(-c3ccccc3Br)o1)n2CC	-53*	-19%	-9%	16%	-19%	10µM*	-1%
Cc1cccc2c(C(=O)N3CCN(C(=O)c4ccco4)CC3)cc(-c3cccc(Br)c3)nc12	-53*	-32%	u	-21%	u	u	7%
CCOC(=O)CSc1nc2ccc(NC(=O)CSc3nnnn3Cc3ccccc3)cc2s1	-30	-33%	-14%	30%	-16%	u	-3%
Cc1cc(NC(=O)c2sc(Nc3cccc(C(F)(F)F)c3)nc2N)no1	-67*	-29%	-37%	17%	-1%	u	2%
CC(=O)Nc1ccc(CNc2nc(NC(C)C)nc3cc(-c4ccccc4)sc23)cc1	x	x	x	x	1%	x	-2%
COc1ccc(CN2CCC(=O)N([C@H](CO)CC(C)C)CC2)cc1OC	-59*	-3%	1%	66%	-2%	46%	-7%
Cc1ccnc2nc(C(=O)NC3=NCCS3)nn12	6	-36%	-29%	37%	-4%	22%	x
O=C(NCCCN1CCN(c2ccccc2)CC1)c1sc2ncccc2c1-n1cccc1	x	u	u	-16%[57 µM]	x	-30%[59 µM]	x
O=C1c2ccccc2C(=O)N1c1ccc(O)cc1	x	-16%	x	15%	x	x	x
O=C(NNC(=O)c1cccc([N+](=O)[O-])c1)c1ccncc1	-1	-11%[57.1 µM]	3%	20%	-4%	-4%[0.501 µM]	x
COc1ccccc1NCCC(=O)OCC(=O)NCc1ccco1	-60*	u	-80%	-12%	-19%	-42%[59 µM]	0%
CC(=O)N1CCN(c2ccc(N)cc2)CC1	x	-14%	u	18%	x	-13%[2.33 µM]	x
O=C(CN1C(=O)COc2ccc(S(=O)(=O)N3CCOCC3)cc21)NCc1ccc(Cl)cc1	x	7%	-32%	38%	x	6%[59 µM]	x
SMILES	PI5P4Ka inh	JMJD2A Tudor	BAZ2B block	HP1b binding inh	PLK1 PBD block	G9a inh	ADP-Glo interf
Cc1noc(C)c1S(=O)(=O)Nc1ccc(C(C)C)cc1	14	4%	8%	19%[57 µM]	8%	9%	x
O=C(/C=C/[C@H]1O[C@@H](n2cnc3c(NC(=O)c4ccccc4)ncnc32)[C@H](O)[C@@H]1O)NCc1cccc2ccccc12	2	x	x	x	-9%	x	x
O=C(CSc1n[nH]c(-c2cccnc2)n1)Nc1ccccc1	2	-5%	11%	53%	-1%	12%[59 µM]	x
O=C(NCCc1ccccc1)C(c1cccs1)N(C(=O)c1csnn1)C1CC1 (stereo not drawn)	0	-21%	9%	7%	-9%	6%	1%
CCn1c(=O)[nH]c(=O)c2c(N)c(C(=O)c3cc(F)ccc3F)sc21	-64*	-20%	-5%	-1%	-12%	-11%[59 µM]	-8%
O=c1c(-c2cccc(F)c2)nc2cncnc2n1Cc1ccccc1	x	x	x	x	x	0%[12.7 µM]	x
C[C@@H]1Cc2ccccc2N1NC(=O)c1ccc(Cl)c(S(N)=O)c1 (stereo partly drawn)	x	x	x	x	x	23%[21.5 µM]	x
CN(CC(=O)Nc1ccc(OC(F)(F)F)cc1)C(=O)Cn1c(=O)cnc2ccccc21	3	-11%	10%	28%	-16%	-11%[59 µM]	x
Cc1cc(C)c(C)c(S(=O)(=O)N2CCC(C(=O)Nc3ccncc3)CC2)c1C	17	-25%	-30%	7%[57 µM]	3%	12%	x
CC(C)[C@H](O)CC[C@@H](C)C1CC[C@H]2C3CC=C4C[C@@H](O)CC[C@]4(C)C3CC[C@]12C (stereo partly drawn)	x	x	x	x	x	30%[59 µM]	x
COc1ccccc1N(CC(=O)NCc1ccco1)S(=O)(=O)c1ccc(C)cc1	-80*	35µM*	45µM*	45µM*	27µM*	32µM*	-2%
O=C(COc1ccc(Cl)cc1)NC1=NN(c2ccccc2)C(=O)C1	-58*	u	u	-9%	-10%	-17%[59 µM]	-2%
O=C(COc1ccc([N+](=O)[O-])cc1)Nc1cccnc1	-54*	-6%	0%	4%	-6%	u	-2%
O=C(c1cnccn1)N1CCC2(CC1)CN(Cc1nccs1)C2	x	x	x	x	x	0%[12.7 µM]	x
O=C(O)c1cc([N+](=O)[O-])ccc1NCCc1ccccc1	-8	u	u	-9%	2%	x	x
CS(=O)(=O)Nc1ccc(C2=NN(C(=O)c3ccco3)C(c3ccccc3)C2)cc1 (stereo not drawn)	-51*	-11%	-8%	31%	-4%	-13%[59 µM]	3%
Cc1cc(Oc2ccc(C#N)cc2)nc(NCc2ccccc2)n1	-51*	u	1%	4%	2.7µM*	-19%	1%
